Screening results from PubChem BioAssay.
Compounds with a hit are over-represented: about 6.5% of the library has one in this group of screens.
Vaccinia mCherry: qHTS for Stage-Specific Inhibitors of Vaccinia Orthopoxvirus: mCherry Reporter Primary qHTS | hit rate 0.63% among 310,000 | Potency, µM (titrated, usually from 36.5 µM), for inactives: at the top dose activity change, negative = inhibition, most hits filed as inhibitors | AID 720579, 2013 | Vaccinia virus mCherry reporter infection, fluorescence; calls by dose curve; tested in A549 cells; note: potency is the fitted concentration of half-maximal effect; nearly all actives have a fitted effect of over 35% in size
FMDV antiviral: High Throughput Screening for Foot and Mouth Disease Virus Antivirals | FMDV antiviral cell-based qHTS | Potency, µM (doses to about 57.9 µM), without a hit: at the highest dose activity change, negative = inhibition, hits mostly inhibitors | hit rate 1.2% among 410,000; calls by dose curve; tested in HEK293T cells; note: read-out not given here; potency is the fitted concentration of half-maximal effect; nearly all actives have a fitted effect of over 45% in size
VACV Venus inh: qHTS for Stage-Specific Inhibitors of Vaccinia Orthopoxvirus: Venus Reporter Primary qHTS; Vaccinia virus Venus reporter expression, fluorescence; Potency, µM (highest dose often 36.5 µM), without a hit: at the highest dose activity change, negative = inhibition, usual class: inhibitors; hit rate 0.46% among 330,000; AID 720580, 2013; calls by dose curve; tested in A549 cells; note: potency is the fitted concentration of half-maximal effect; nearly all actives have a fitted effect of over 30% in size
MARV entry inh: qHTS for inhibitors of binding or entry into cells for Marburg Virus. Marburg virus pseudotyped entry inhibition, cell reporter. Potency, µM (series often up to 37.8 µM), without a hit: top-dose activity change, negative = inhibition, usual class: inhibitors. hit rate 1.8% among 300,000; calls by dose curve; tested in HEK293 cells; note: potency is the fitted concentration of half-maximal effect
Lassa entry inh: qHTS for Inhibitors of binding or entry into cells for Lassa Virus. Lassa virus pseudotype entry inhibition, cell reporter. Potency, µM (highest dose often 37.9 µM), inactives show at the top dose activity change, negative = inhibition, actives largely listed as inhibitors. hit rate 1.2% among 300,000; calls by dose curve; tested in HEK293 cells; note: potency is the fitted concentration of half-maximal effect; nearly all actives have a fitted effect of over 50% in size
HCMV antiviral: qHTS Assay for inhibitors of the human cytomegalovirus (HCMV) | hit rate 4.5% among 410,000 | HFF cells, HCMV-luciferase reporter, 72 h; stronger effect = lower value | activity change, negative = inhibition, % at 57.5 µM | AID 1259415, 2018; in the data active = activity change below about -60%; inconclusive = no clear call, values can overlap the other calls; inactive = above about -39%
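After 16 h attachment at 37C, HFF cells received test compound and HCMV-luciferase (1 PFU/cell); reporter luminescence read 72 h later, data normalized against buffer-only and known inhibitor Salinomycin.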
The depositor's hits bear a star; i = inactive; ? = inconclusive; . = not tested or not shown; [ ] = another dose, or the depositor's remark. % is set by controls: 0 for no effect and ±100 for the full control effect.

SMILES | Vaccinia mCherry | FMDV antiviral | VACV Venus inh | MARV entry inh | Lassa entry inh | HCMV antiviral
CCCn1c2ccccc2c2cnn(CC(=O)NCCc3cc(OC)ccc3OC)c(=O)c21 | -14% | -16% | -10% | . | 3%[46.1 µM] | 11
Cn1cc([N+](=O)[O-])c(C(=O)Nc2ccc(-c3nc4ccccc4[nH]3)cc2)n1 | ? | 43% | ? | ? | 4% | -73*
COC(=O)C1=CN(c2ccc(OC)cc2)C=C(C(=O)OC)C1c1cc(OC)c(OC)cc1OC | -5% | -14% | -7% | -9% | 0.63µM* | 54
CC1CCc2sc(C(=O)NCc3ccc(F)cc3)cc2C1 (centres undefined) | . | 38% | . | -6% | 5% | -4
COc1cccc(N2CCN(C(=O)c3cccc(-n4c(C)nc5cccnc54)c3)CC2)c1 | -23% | 28µM* | -21% | . | -28%[46.1 µM] | 0
CCc1nnc2c(Nc3ccc(N(CC)CC)cc3C)nc3ccccc3n12 | -9% | -20% | -1% | . | -17%[46.1 µM] | ?
CC1=NN(Cc2ccccc2)C(=O)C1C(c1ccc(Cl)cc1)C(C#N)C#N (centres undefined) | -28% | 28µM* | -24% | -13% | ? | -23
Cc1cc(Cc2cc(C)c(O)c(CO)c2)cc(CO)c1O | 5.6µM* | -27% | -26% | ? | ? | 8
CCNC(=O)COc1ccc(/C=C2\COc3ccccc3C2=O)cc1OC | -7% | 28µM* | -23% | ? | 15µM* | 73
CCN(CC)S(=O)(=O)c1cccc(C(=O)N/N=C/c2cc(OC)c(O)c(OC)c2)c1 | -2% | ? | -14% | 21% | 14% | -5
O=C(CN1CCN(C(c2ccccc2)c2ccccc2)CC1)N1N=CCC1c1ccccc1 (centres undefined) | -1% | -21% | -6% | 8.9µM* | ? | -5
Cc1ccc(CNC(=O)CS(=O)(=O)Cc2nc(-c3ccccc3C)oc2C)cc1 | -10% | -10% | 4% | 13%[46.1 µM] | -21%[46.1 µM] | -61*
COC(=O)C1=C(C)N(Cc2ccccc2)C(=NCc2cccc(C(F)(F)F)c2)N[C@H]1c1cccc(C(F)(F)F)c1 | 10µM* | 40µM* | 28µM* | . | . | .
COc1ccc(N=Nc2ccc(CO)cc2)cc1 | -6% | 0% | -13% | ? | 1µM* | 70
COc1ccc(OCC(=O)Nc2nc3c(s2)CCCC3)cc1 | . | 10% | . | . | . | ?
COc1ccc([C@@H]2NC3=C(CCC3)[C@@]3(C#N)C(OC)(OC)N=C(N)[C@]23C#N)cc1 | . | . | . | -6% | . | .
Cc1ccc(CNC(=O)c2ccc(CS(=O)(=O)c3ccccc3)o2)cc1 | . | ? | . | . | . | -61*
Cc1ccc(CN2CCC(CNC(=O)Nc3c(C)cccc3C)C2)cc1 (centres undefined) | -15% | -17% | -9% | 2%[46.1 µM] | 22%[46.1 µM] | -5
O=C(N/N=C/c1cccnc1)c1cccs1 | -19% | 26% | 1% | 20%[46.1 µM] | 17%[46.1 µM] | 20
COc1cc(=O)n2c(c1C(=O)N(C)Cc1nonc1C)CCN(Cc1ccc(F)cc1)CC2 | -14% | -9% | -8% | . | . | .
O=C(N/N=C/c1ccccc1F)c1cc2c(ccc3ccccc32)o1 | . | -6% | . | . | . | -9
O=C1C=C(C2OC(CO)C(O)C2O)C(=O)N1 (centres undefined) | -4% | 40µM* | 1% | . | . | -16
CC1=C(C(=O)NCc2cccc(Cl)c2)C2(CCCCCC2)OC1=O | -11% | -9% | -12% | . | 19%[46.1 µM] | ?
COC(=O)C1=C(c2ccc(-c3ccccc3)c(F)c2)C[C@@H]2CC[C@H]1N2C(=O)N1CCC(C)CC1 | -16% | -7% | ? | . | . | -26
Cc1cc(/C=N/NC(=O)c2cccs2)c(C)n1-c1ccccc1 | . | 13µM* | . | ? | 2.1µM* | ?
CCC(C)NC(=O)C1CCC(CNS(=O)(=O)c2ccc(Cl)cc2)CC1 (centres undefined) | -10% | -8% | 0% | . | 11%[46.1 µM] | 0
O=C(N/N=C1\C[C@@H](O)[C@@H](O)[C@@H]2[C@@H]3C(=O)N(c4cccc(Oc5ccccc5)c4)C(=O)[C@@H]3CC[C@H]12)OCc1ccccc1 | . | . | . | 4%[14.2 µM] | . | .
Cc1ccc(-c2cc(C(=O)N/N=C/c3c(C)nn(-c4ccccc4)c3C)[nH]n2)cc1 | . | . | . | -2% | . | -98*
